Test systems include SR leukemia; RPMI-8226 leukemia; OVCAR-8 ovarian; OVCAR-5 ovarian; OVCAR-4 ovarian; SK-OV-3 ovarian; IGROV1 ovarian; OVCAR-3 ovarian; HS 578T breast; NCI/ADR-RES ovarian; T-47D breast; BT-549 breast; MDA-MB-435 melanoma; SW-620 colon; MCF7 breast; HCT-116 colon; HCC-2998 colon; KM12 colon; MDA-MB-468 breast.
Holding throughout (experiment): NCI-60 one-dose screen, 48 h (100 = growth as untreated, 0 = no growth, -100 = all killed)
Holding throughout (conditions): 10 µM unless noted

In PubChem BioAssay (NCI) one finds growth data, which are given here for eight compounds.

Structures are written as SMILES. About 83,000 compounds went through this panel and 20% of them were active in at least one assay; those are over-represented in the sample as a whole.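 Growth was measured after 48 h exposure to one concentration of compound in 96-well plates. Values under 10 count as active.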 A number with no mark means an inactive call. Active and inactive are the calls of the source.

`CC(C)(C)OC(=O)/C=C/c1cccc2c1C(=O)NC(C)(c1cc3cc(Cl)ccc3oc1=O)N2` (configuration not stated): the growth with SR leukemia is 8.86% (active); in the test with RPMI-8226 leukemia, 1.99% (active); in the test with OVCAR-8 ovarian it was 39.1%; with OVCAR-5 ovarian, 67.1%; with OVCAR-4 ovarian, 43.9%; in the test on SK-OV-3 ovarian, 47.6%. Moreover, the growth with IGROV1 ovarian is 44.7%; in the test with OVCAR-3 ovarian, 43.8%; in the test on HS 578T breast, 65.1%; in the test with NCI/ADR-RES ovarian it was 25.4%; in the test with T-47D breast it was -3.39% (active); in the test on BT-549 breast, 15.2%. The growth in the test with MDA-MB-435 melanoma is 62.2%; in the test with SW-620 colon, 55.7%; in the test with MCF7 breast, 17.5%; in the test with HCT-116 colon, 31.5%; in the test on HCC-2998 colon, 52.9%; in the test on KM12 colon, 19.9%. The growth with MDA-MB-468 breast was 11.6%.

Consider `O=C(c1ccccc1)c1ccc2nc(-c3ccc(F)cc3)[nH]c2c1`, for which the growth in the test on SR leukemia was 27.9%; with RPMI-8226 leukemia, 43.1%; in the test on OVCAR-8 ovarian, 83.3%; in the test with OVCAR-5 ovarian, 41.5%; in the test with OVCAR-4 ovarian, 49.5%; in the test on SK-OV-3 ovarian it was 74%. The growth in the test with IGROV1 ovarian was 45.9%; in the test with OVCAR-3 ovarian it was 32.6%; with HS 578T breast, 65.1%; in the test with NCI/ADR-RES ovarian, 58.3%; with T-47D breast, 47.5%; with BT-549 breast it was 40.1%. The growth was 57.6% with MDA-MB-435 melanoma; 28.2% in the test with SW-620 colon; 35.9% with MCF7 breast; 41.7% in the test on HCT-116 colon; 91% in the test on HCC-2998 colon; 65% in the test on KM12 colon. Further, in the test with MDA-MB-468 breast, the growth was 42.8%.

As for `Cn1cc(-c2nc(N)nnc2-c2c[nH]c3ccc(F)cc23)c2cc(Br)cnc21`, the growth in the test with SR leukemia is 3.88% (active); in the test on RPMI-8226 leukemia, -6.78% (active); in the test on OVCAR-8 ovarian it was 0.188% (active); in the test on OVCAR-5 ovarian it was 14.9%; in the test on OVCAR-4 ovarian, 29.8%; in the test on SK-OV-3 ovarian, 19.8%. Also, the growth is 15.8% in the test on IGROV1 ovarian; -33.2% (active) in the test with OVCAR-3 ovarian; 35.8% with HS 578T breast; 0.236% (active) in the test on NCI/ADR-RES ovarian; 43.5% with T-47D breast; -42.4% (active) in the test on BT-549 breast. Further, the growth is -39.4% (active) with MDA-MB-435 melanoma; 17.2% in the test with SW-620 colon; 4.55% (active) in the test with MCF7 breast; -14.8% (active) in the test on HCT-116 colon; -40.9% (active) in the test with HCC-2998 colon; -21.7% (active) in the test with KM12 colon. Besides, the growth in the test on MDA-MB-468 breast was -20.2% (active).

As for `O=C(CCN1C(=O)/C(=C/c2ccc(F)cc2)SC1=S)N1CCOCC1`, the growth with SR leukemia is 35%; with RPMI-8226 leukemia, 52.2%; in the test with OVCAR-8 ovarian, 80.9%; in the test on OVCAR-5 ovarian, 79.1%; in the test on OVCAR-4 ovarian, 55.5%; with SK-OV-3 ovarian, 91.5%. Besides, the growth with IGROV1 ovarian was 85.6%; in the test on OVCAR-3 ovarian it was 78.7%; with HS 578T breast, 89%; in the test with NCI/ADR-RES ovarian it was 78.2%; in the test with T-47D breast it was 24.4%; with BT-549 breast, 62.6%. Besides, the growth was 73.5% with MDA-MB-435 melanoma; 61.9% in the test with SW-620 colon; 48.1% in the test on MCF7 breast; 55.5% in the test with HCT-116 colon; 113% in the test with HCC-2998 colon; 76% with KM12 colon. The growth in the test on MDA-MB-468 breast was -11.2% (active).

On to `Cc1ccc(S(=O)(=O)c2nc(S(=O)(=O)c3ccc(C)cc3)c(N3CCN(C)CC3)s2)cc1`, for which the growth was 16.1% with SR leukemia; 52.2% in the test on RPMI-8226 leukemia; 48% in the test on OVCAR-8 ovarian; 94.1% with OVCAR-5 ovarian; 62.5% in the test on OVCAR-4 ovarian; 124% in the test on SK-OV-3 ovarian. Also, the growth with IGROV1 ovarian was 77.1%; with OVCAR-3 ovarian, 46.1%; with HS 578T breast, 81.1%; with NCI/ADR-RES ovarian it was 44.4%; in the test on T-47D breast, 38%; with BT-549 breast, 43.4%. Also, the growth in the test with MDA-MB-435 melanoma was 8.29% (active); in the test on SW-620 colon, 36.1%; with MCF7 breast it was 43.1%; in the test on HCT-116 colon, 46.9%; in the test with HCC-2998 colon, 107%; with KM12 colon, 76.4%. Besides, in the test with MDA-MB-468 breast, the growth is -15% (active).

For the compound `CCCCCCn1c(O)c(N=Nc2nc(-c3cc4ccccc4oc3=O)cs2)c2ccccc21`, the growth with SR leukemia is 12%; in the test on RPMI-8226 leukemia, 60.9%; in the test with OVCAR-8 ovarian, 34.1%; in the test with OVCAR-5 ovarian it was -53.2% (active); with OVCAR-4 ovarian, -48.2% (active); in the test with SK-OV-3 ovarian, 96.9%. The growth in the test on IGROV1 ovarian was -62.4% (active); in the test with OVCAR-3 ovarian, -94.9% (active); with HS 578T breast, 60.5%; in the test on NCI/ADR-RES ovarian, 50.2%; with T-47D breast it was -12% (active); in the test with BT-549 breast, -20.5% (active). The growth in the test with MDA-MB-435 melanoma was 26.3%; with SW-620 colon, 56.2%; in the test with MCF7 breast, -18% (active); in the test on HCT-116 colon, -51.7% (active); in the test on HCC-2998 colon, 37.8%; in the test with KM12 colon, 13.6%. Further, the growth in the test on MDA-MB-468 breast is 45.3%.

`Cc1ccc(/C=C/c2n(Cc3ccc4ccccc4c3)c3ccccc3[n+]2Cc2ccc3ccccc3c2)cc1`: the growth in the test with SR leukemia was -34.2% (active); in the test on RPMI-8226 leukemia, -71% (active); in the test on OVCAR-8 ovarian it was -59.8% (active); in the test on OVCAR-5 ovarian it was -94% (active); in the test on OVCAR-4 ovarian, -70.5% (active); with SK-OV-3 ovarian, -87.1% (active). For the same compound, the growth is -76% (active) with IGROV1 ovarian; -83.3% (active) with OVCAR-3 ovarian; -46.2% (active) with HS 578T breast; -48.1% (active) in the test with NCI/ADR-RES ovarian; -51.1% (active) in the test with T-47D breast; -69.9% (active) in the test on BT-549 breast. Further, the growth in the test on MDA-MB-435 melanoma was -78.2% (active); in the test on SW-620 colon it was -75.1% (active); in the test with MCF7 breast it was -78.3% (active); with HCT-116 colon, -40.8% (active); in the test with HCC-2998 colon, -87.3% (active); in the test on KM12 colon, -88.5% (active). Further, in the test with MDA-MB-468 breast, the growth is -78.6% (active).

For `C#CCOc1ccc(/C=N/Nc2nc(-c3ccc(Cl)cc3)cs2)cc1OC`, the growth in the test on SR leukemia was 22.2%; in the test with RPMI-8226 leukemia it was 38.5%; in the test on OVCAR-8 ovarian, 51.7%; in the test on OVCAR-5 ovarian, 86.9%; with OVCAR-4 ovarian, 54.2%; with SK-OV-3 ovarian, 88.2%. Moreover, the growth is 88.1% with IGROV1 ovarian; 69.1% with OVCAR-3 ovarian; 81.1% in the test on HS 578T breast; 46% in the test on NCI/ADR-RES ovarian; 18.5% with T-47D breast; 36% in the test with BT-549 breast. Also, the growth was 44.1% with MDA-MB-435 melanoma; 82.2% with SW-620 colon; 21.8% with MCF7 breast; 48.1% in the test on HCT-116 colon; 90.3% in the test with HCC-2998 colon; 61.8% in the test with KM12 colon. Besides, the growth in the test with MDA-MB-468 breast is 42.1%.
